# About 8,800 targets were measured; listed, in parts, are those with a hit and a random draw of the rest. About 0.5% of all pairs of compound and target were hits. Values without a mark were called inactive.
# Key:
# Assay in all cases: log2 fold change, soluble protein after heating vs DMSO (PISA); higher = thermal stabilisation; K562 lysate, 10 uM; active = over 0.2 and 3.5 SD of the protein, either way, in both replicates (recomputed)
# erlotinib = compound: C#Cc1cccc(Nc2ncnc3cc(OCCOC)c(OCCOC)cc23)c1 [erlotinib]
# How it was run: (§1)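 Log-two fold change in thermal stability relative to solvent controls is reported from duplicates. For each sample, crude K562 extract from dounce-homogenised pellets in PBS pH 7.4 with 1 mM MgCl2, at 1 mg/mL protein, was treated with 10 μM compound for 30 min. Aliquots heated for 3 min across 48°C-58°C were pooled, brought to 0.5% NP-40 at 4°C and cleared at 21,000xg for 90 min. The supernatant was quantified by TMTpro 16plex LC-MS/MS with channel sums equalised.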
# [1] = compound: C/C(=N\NC(=O)C1=CC(=CC=C1)S(=O)(=O)N2CCOCC2)/C3=C(C=CC(=C3)Cl)O
# How it was run: as §1
# [2] = compound: C1=CC(=CC=C1C2=NC3=C(N2)C=C(C=C3)C(=O)N)OC4=CC=C(C=C4)Cl
# How it was run: as §1
# [3] = compound: C1=CC2=C(C=CC(=C2)/C=C\3/C(=O)NC(=NCC4=CC=CS4)S3)N=C1
# How it was run: as §1
# [4] = compound: C1=CC2=NC=CN=C2C=C1/C=C/3\C(=O)NC(=O)S3
# How it was run: as §1
# [5] = compound: C1=CC=C(C=C1)C2=NC(=C(N2)C3=CC=NC=C3)C4=CC(=C(C=C4)Cl)O
# How it was run: as §1
# [6] = compound: C1=CC=C2C(=C1)C3=NNC4=CC=CC(=C43)C2=O
# How it was run: as §1
# [7] = compound: C1CCN(C1)C(=O)NC2=CC=CC(=C2)NC3=NC=C(C(=N3)NCCC4=CN=CN4)Br
# How it was run: as §1
# [8] = compound: C1CN(CCC1(CC2=CC=C(C=C2)Cl)N)C3=NC=NC4=C3C=CN4
# How it was run: as §1
# IRAK-1-4 Inhibitor I = compound: C1COCCN1CCN2C3=CC=CC=C3N=C2NC(=O)C4=CC(=CC=C4)[N+](=O)[O-] [IRAK-1-4 Inhibitor I]
# How it was run: as §1
# UniProt Q96S55, sequence (Q96S55 whole entry, looked up): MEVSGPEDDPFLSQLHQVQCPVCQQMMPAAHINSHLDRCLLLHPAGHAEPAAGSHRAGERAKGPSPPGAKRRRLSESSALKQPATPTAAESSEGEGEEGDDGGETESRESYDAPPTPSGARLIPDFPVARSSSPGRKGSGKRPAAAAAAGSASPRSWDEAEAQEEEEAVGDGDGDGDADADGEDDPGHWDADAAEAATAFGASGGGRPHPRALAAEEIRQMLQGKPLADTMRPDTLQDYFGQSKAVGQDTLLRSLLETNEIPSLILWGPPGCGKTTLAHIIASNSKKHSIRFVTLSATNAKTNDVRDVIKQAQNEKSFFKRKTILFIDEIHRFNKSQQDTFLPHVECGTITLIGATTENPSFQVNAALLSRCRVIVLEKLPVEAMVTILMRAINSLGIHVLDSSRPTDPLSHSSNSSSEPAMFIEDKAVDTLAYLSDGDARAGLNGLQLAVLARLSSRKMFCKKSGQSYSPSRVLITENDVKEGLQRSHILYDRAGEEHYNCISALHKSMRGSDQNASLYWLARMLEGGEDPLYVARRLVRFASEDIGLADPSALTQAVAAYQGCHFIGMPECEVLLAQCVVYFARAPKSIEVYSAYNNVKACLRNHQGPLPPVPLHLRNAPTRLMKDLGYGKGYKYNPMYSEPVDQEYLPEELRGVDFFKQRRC
# UniProt A4D1P6, sequence (A4D1P6 whole entry, looked up): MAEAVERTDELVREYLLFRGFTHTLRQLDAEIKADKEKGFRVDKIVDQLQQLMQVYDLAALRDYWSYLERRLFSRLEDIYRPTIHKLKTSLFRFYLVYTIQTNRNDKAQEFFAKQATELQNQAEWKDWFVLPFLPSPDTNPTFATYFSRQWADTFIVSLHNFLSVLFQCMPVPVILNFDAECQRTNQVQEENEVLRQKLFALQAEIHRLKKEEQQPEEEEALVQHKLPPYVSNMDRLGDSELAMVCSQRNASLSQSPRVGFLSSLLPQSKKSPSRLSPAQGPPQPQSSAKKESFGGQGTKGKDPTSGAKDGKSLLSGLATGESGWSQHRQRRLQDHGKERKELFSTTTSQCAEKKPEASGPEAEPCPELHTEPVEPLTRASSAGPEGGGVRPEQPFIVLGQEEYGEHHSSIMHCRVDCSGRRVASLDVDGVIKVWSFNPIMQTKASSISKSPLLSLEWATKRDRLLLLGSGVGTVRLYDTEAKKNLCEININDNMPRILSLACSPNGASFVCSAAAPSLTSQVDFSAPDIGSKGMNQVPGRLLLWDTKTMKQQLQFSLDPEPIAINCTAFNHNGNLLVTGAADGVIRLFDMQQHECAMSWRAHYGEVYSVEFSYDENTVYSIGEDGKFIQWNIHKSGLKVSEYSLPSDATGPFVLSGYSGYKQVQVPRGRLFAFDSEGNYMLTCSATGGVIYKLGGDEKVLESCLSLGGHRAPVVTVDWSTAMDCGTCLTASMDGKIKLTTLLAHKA
# UniProt O15014, sequence (O15014 whole entry, looked up): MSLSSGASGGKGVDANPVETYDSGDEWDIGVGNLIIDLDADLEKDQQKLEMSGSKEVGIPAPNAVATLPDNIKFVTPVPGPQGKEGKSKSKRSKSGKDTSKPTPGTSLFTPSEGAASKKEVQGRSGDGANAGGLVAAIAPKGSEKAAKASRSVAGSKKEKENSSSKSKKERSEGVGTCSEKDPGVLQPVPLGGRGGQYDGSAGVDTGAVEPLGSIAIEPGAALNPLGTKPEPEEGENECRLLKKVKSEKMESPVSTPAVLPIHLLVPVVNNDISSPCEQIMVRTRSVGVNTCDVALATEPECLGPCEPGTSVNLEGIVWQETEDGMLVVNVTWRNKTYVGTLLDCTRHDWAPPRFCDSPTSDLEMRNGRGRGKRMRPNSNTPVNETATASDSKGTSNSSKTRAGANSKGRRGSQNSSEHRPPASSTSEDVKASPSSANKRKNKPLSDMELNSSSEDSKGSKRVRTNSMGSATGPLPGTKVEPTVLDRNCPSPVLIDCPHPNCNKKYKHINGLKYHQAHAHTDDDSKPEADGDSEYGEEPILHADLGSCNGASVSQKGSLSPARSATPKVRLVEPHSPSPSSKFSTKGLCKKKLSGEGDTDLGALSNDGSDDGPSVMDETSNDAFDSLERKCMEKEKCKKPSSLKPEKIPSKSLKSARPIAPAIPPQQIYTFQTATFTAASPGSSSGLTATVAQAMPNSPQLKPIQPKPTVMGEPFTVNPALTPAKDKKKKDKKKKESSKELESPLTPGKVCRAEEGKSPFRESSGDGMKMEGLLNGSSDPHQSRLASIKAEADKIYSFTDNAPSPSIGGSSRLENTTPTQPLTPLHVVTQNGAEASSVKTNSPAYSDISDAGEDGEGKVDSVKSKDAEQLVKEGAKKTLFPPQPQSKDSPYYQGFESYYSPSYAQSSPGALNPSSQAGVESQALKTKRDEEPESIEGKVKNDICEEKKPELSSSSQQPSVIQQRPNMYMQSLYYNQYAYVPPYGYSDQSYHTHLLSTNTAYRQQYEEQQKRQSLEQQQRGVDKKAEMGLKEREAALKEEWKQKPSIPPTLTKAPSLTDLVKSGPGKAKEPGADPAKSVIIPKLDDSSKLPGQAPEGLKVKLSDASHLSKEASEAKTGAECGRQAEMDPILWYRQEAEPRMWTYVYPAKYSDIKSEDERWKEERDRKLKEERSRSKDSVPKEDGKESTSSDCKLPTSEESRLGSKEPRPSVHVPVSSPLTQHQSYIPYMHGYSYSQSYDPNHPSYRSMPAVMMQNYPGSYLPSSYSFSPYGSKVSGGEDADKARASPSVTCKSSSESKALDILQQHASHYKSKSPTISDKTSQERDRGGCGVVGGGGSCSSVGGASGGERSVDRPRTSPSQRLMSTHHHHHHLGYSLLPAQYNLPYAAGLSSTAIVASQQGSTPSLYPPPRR
# UniProt Q9ULU4, sequence (Q9ULU4 whole entry, looked up): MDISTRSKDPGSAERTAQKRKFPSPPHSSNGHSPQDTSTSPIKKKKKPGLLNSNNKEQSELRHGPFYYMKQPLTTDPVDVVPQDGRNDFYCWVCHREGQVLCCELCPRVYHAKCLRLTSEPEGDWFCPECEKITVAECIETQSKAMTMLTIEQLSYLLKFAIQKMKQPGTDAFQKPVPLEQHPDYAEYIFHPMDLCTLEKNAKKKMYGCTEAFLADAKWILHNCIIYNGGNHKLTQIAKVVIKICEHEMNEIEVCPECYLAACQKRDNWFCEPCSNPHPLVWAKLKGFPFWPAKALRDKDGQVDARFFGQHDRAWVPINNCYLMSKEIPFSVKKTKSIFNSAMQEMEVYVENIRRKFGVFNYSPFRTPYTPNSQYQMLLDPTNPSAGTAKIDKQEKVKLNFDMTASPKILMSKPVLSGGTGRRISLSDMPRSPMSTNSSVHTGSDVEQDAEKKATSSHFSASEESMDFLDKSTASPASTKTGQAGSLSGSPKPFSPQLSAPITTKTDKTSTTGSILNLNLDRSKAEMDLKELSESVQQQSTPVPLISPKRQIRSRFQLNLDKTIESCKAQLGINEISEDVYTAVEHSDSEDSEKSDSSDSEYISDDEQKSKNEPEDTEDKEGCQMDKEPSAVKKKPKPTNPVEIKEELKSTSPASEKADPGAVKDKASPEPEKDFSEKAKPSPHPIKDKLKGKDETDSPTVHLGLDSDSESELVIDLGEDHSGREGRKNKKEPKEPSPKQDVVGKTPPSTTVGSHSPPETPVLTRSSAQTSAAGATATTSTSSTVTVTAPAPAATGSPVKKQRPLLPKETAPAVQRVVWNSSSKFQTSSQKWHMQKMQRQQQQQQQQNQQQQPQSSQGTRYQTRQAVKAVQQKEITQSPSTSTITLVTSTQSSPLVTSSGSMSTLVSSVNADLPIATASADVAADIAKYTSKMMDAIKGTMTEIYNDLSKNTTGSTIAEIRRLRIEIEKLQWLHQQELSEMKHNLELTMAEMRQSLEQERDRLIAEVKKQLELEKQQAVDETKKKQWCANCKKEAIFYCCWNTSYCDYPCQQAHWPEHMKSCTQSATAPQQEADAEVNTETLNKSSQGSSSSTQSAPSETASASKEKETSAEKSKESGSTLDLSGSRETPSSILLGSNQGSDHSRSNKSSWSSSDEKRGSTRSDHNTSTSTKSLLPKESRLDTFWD
# UniProt Q9UKY1, sequence (Q9UKY1 whole entry, looked up): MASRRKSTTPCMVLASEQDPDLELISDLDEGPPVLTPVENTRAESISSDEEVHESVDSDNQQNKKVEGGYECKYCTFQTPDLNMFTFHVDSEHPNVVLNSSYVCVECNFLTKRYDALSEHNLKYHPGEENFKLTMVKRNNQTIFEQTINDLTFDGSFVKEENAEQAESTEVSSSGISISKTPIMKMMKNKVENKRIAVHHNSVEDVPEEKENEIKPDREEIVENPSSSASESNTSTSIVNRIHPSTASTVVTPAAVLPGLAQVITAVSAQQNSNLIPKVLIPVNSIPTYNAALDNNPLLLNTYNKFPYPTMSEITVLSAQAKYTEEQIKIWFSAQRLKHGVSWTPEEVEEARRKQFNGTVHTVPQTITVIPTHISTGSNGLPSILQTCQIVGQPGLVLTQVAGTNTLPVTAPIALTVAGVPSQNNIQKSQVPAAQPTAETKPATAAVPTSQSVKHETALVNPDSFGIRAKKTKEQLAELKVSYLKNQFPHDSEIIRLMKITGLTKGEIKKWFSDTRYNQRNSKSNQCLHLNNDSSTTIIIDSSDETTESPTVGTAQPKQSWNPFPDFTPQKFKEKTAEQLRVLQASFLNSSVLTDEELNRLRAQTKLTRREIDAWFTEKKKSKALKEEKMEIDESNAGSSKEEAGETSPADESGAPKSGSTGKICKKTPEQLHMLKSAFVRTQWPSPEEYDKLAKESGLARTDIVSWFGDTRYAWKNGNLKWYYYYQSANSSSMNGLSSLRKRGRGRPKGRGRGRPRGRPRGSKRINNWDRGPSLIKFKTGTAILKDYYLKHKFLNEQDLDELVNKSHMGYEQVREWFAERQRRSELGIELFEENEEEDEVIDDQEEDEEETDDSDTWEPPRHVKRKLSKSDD
# UniProt P63027, sequence (P63027 whole entry, looked up): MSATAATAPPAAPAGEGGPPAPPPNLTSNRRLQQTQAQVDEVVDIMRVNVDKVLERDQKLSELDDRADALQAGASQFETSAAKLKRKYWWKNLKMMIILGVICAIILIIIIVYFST
Target,log2 fold change (erlotinib),log2 fold change [1],log2 fold change [2],log2 fold change [3],log2 fold change [4],log2 fold change [5],log2 fold change [6],log2 fold change [7],log2 fold change [8],log2 fold change (IRAK-1-4 Inhibitor I)
WDR62 isoform 4 (UniProt O43379),0.017,-0.027,-0.018,-0.007,-0.012,0.017,-0.052,0.024,-0.008,0.011
ZMYND8 isoform 19 (UniProt Q9ULU4),-0.012,-0.058,0.023,0.011,-0.037,0.024,-0.077,-0.021,0.018,-0.025
ZC3H13 (UniProt Q5T200),0.081,0.003,0.034,-0.027,-0.071,0.075,-0.045,-0.016,-0.043,0.007
WRNIP1 (UniProt Q96S55),0.019,-0.128,-0.014,-0.024,-0.005,0.003,-0.064,0.028,0.023,-0.05
WDR91 (UniProt A4D1P6),0.02,0.04,-0.019,0.038,-0.034,0.002,0.019,-0.011,-0.007,-0.013
VPS39 (UniProt Q96JC1),0.015,-0.022,-0.005,-0.003,-0.002,0.015,-0.007,-0.034,0.031,0.019
VAMP2 (UniProt P63027),-0.083,0.055,-0.024,-0.063,0.063,-0.082,-0.037,0.081,-0.009,-0.033
USP8 (UniProt P40818),-0.011,-0.034,0.026,-0.004,-0.034,0.014,-0.028,-0.014,0.006,-0.019
ZNF609 (UniProt O15014),-0.035,-0.013,0.028,-0.029,-0.053,-0.023,-0.109,-0.008,0.026,-0.005
VPS18 (UniProt Q9P253),0.018,0.056,-0.032,-0.021,-0.016,0.051,-0.076,-0.017,0.053,-0.034
USE1 (UniProt Q9NZ43),0.019,0.31 (active),-0.026,-0.062,0,-0.038,-0.06,0.019,0.025,0.056
ZHX1 (UniProt Q9UKY1),0.02,-0.094,0.082,0.051,-0.027,-0.027,-0.077,-0.119,0.026,-0.055
USP3 (UniProt Q9Y6I4),-0.001,0.05,0.033,0.031,0.018,0.011,0.014,-0.037,0.035,-0.044
VPS41 (UniProt P49754),0.032,0.073,-0.029,0.062,-0.003,0.036,-0.033,-0.025,0.049,-0.008
VPS4A (UniProt Q9UN37),0.051,0.005,-0.076,0.043,-0.014,-0.017,-0.15,0.029,-0.037,-0.037
